Source: ChEMBL document CHEMBL1961873, “Compounds: GSK PKIS; Assays: Nanosyn kinase panel” (2012)
“And” between values parts separate entries of the source, which are not always exact repeats. Equal entries are not always repeated.

Assays:
[1] = biological target: RAF proto-oncogene serine/threonine-protein kinase (Homo sapiens) (UniProt P04049); settings: at 1 µM;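 note: values are the mean percent inhibition of CRAF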
[2] = biological target: T1, Interleukin-1 receptor-associated kinase 4 (Homo sapiens) (UniProt Q9NWZ3); settings: at 0.1 µM
T1 sequence (whole entry): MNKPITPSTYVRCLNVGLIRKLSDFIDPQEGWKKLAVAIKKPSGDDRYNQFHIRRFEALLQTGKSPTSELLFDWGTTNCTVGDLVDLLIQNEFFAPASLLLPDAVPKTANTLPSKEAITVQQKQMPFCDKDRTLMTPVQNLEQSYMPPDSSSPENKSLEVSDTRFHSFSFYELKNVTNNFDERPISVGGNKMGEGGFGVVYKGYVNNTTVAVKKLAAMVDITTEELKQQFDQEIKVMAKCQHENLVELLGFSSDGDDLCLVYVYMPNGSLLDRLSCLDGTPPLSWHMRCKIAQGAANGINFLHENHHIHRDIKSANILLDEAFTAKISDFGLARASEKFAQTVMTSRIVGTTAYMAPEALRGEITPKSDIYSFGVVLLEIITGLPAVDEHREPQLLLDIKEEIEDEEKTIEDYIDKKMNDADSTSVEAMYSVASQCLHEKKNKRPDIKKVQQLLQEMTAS

[3] = biological target: T1, Interleukin-1 receptor-associated kinase 4 (Homo sapiens); settings: at 1 µM
[4] = biological target: Leucine-rich repeat serine/threonine-protein kinase 2 (Homo sapiens) (UniProt Q5S007); settings: at 0.1 µM
Sequence of Leucine-rich repeat serine/threonine-protein kinase 2 (Homo sapiens) (Q5S007 whole entry): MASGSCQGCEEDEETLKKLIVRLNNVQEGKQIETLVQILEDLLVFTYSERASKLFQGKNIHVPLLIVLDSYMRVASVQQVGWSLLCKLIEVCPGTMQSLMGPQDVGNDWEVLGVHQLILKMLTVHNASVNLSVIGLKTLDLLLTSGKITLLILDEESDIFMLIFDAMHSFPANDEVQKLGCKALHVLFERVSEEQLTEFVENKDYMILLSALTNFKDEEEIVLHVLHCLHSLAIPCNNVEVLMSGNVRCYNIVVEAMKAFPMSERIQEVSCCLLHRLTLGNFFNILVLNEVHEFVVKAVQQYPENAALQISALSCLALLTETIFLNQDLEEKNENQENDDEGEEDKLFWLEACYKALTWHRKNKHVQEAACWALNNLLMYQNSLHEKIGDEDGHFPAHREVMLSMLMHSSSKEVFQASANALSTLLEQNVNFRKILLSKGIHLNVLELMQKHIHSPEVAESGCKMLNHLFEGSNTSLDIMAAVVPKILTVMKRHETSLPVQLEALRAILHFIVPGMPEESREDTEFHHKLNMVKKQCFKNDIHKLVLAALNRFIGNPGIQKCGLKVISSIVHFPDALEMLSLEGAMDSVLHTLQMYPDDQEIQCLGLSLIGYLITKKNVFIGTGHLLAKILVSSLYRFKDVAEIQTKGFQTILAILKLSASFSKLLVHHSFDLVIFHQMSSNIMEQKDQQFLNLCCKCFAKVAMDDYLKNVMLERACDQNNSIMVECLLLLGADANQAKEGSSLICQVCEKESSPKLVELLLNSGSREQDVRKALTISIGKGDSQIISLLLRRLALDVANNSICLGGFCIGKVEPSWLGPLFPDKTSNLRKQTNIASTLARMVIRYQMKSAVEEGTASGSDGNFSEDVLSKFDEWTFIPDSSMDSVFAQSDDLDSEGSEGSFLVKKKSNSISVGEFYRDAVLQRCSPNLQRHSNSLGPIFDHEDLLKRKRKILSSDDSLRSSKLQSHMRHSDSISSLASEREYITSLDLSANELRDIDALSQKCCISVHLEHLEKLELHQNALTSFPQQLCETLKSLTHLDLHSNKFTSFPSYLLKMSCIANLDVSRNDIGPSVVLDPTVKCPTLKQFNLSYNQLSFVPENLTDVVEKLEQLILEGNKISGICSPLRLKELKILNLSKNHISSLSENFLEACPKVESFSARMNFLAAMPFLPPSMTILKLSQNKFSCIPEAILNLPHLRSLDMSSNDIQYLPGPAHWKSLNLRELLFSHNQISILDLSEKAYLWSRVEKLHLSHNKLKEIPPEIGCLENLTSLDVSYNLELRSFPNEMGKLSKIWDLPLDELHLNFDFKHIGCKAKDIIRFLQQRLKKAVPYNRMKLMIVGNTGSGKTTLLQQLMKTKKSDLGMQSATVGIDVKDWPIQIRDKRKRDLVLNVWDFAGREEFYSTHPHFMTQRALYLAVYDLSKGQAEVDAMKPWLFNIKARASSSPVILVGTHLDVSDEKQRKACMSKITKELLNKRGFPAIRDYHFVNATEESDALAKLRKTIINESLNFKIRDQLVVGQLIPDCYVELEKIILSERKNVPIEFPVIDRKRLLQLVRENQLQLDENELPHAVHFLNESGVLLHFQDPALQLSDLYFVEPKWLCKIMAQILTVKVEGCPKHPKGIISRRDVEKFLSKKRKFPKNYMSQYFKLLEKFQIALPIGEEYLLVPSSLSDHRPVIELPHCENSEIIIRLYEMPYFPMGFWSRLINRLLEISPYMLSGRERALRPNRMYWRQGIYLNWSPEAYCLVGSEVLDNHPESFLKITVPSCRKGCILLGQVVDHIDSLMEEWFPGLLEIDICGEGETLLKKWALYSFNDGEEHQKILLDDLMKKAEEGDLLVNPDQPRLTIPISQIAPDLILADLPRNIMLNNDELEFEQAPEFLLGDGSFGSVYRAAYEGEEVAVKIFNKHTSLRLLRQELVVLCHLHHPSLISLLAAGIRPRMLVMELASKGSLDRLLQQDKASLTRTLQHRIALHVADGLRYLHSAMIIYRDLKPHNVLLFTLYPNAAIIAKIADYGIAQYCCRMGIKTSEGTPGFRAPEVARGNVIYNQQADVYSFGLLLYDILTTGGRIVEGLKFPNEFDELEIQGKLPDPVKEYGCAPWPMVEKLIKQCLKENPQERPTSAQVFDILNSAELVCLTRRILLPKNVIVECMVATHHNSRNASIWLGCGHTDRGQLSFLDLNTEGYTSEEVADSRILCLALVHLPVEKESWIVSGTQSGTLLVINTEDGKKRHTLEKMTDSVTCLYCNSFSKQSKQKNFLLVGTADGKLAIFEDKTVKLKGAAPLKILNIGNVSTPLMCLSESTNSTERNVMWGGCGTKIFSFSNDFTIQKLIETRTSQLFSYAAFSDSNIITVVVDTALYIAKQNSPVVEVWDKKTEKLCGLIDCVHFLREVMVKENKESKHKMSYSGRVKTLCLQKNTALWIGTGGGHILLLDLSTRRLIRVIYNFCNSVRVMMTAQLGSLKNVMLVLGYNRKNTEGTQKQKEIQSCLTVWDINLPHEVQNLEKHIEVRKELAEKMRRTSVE

[5] = biological target: Leucine-rich repeat serine/threonine-protein kinase 2 (Homo sapiens) (UniProt Q5S007); settings: at 1 µM
[6] = test system: Leucine-rich repeat serine/threonine-protein kinase 2 (Homo sapiens), Q5S007 [G2019S]; settings: at 0.1 µM
Sequence of Leucine-rich repeat serine/threonine-protein kinase 2 (Homo sapiens), Q5S007 [G2019S] (Q5S007 whole entry G2019S): as the sequence (Q5S007 whole entry) above, with G2019S counted along it

[7] = test system: Leucine-rich repeat serine/threonine-protein kinase 2 (Homo sapiens), Q5S007 [G2019S]; settings: at 1 µM

Sequence of RAF proto-oncogene serine/threonine-protein kinase (Homo sapiens) (P04049 whole entry): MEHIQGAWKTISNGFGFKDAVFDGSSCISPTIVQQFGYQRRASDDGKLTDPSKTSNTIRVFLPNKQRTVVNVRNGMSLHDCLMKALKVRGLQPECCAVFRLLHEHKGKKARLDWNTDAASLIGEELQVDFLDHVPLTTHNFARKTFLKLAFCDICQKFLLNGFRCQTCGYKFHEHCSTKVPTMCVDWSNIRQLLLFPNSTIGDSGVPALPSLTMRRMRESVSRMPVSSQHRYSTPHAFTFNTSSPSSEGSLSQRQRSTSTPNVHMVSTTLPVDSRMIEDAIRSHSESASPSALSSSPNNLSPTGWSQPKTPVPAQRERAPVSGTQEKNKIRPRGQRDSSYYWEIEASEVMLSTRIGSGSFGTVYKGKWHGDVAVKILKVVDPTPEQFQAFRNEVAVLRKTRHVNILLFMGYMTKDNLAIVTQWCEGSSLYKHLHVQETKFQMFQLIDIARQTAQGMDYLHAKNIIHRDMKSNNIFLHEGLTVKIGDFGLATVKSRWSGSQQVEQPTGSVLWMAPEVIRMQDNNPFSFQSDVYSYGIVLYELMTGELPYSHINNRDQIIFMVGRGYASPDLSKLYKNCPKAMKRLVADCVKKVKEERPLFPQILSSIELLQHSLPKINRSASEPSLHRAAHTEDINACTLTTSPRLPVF

Compound	inhibition [1]	inhibition [2]	inhibition [3]	inhibition [4]	inhibition [5]	inhibition [6]	inhibition [7]
CNC(=O)c1sc(-n2cnc3cc(OC)c(OC)cc32)cc1OCc1ccccc1C(F)(F)F	0.72%	2.12%	1.97%	2.86%	9.7%	3.5%	7.21%
CNC(=O)c1ncccc1Nc1nc(Nc2cc3c(cc2OC)CCCN3C(=O)CN(C)C)nc2[nH]ccc12	-9.95%	-0.32%	2.65%	29.7%	26.6%	65.3%	64.5%
CCN1CCC(C(=O)Nc2n[nH]c3nnc(-c4cccc(F)c4F)cc23)CC1	-2.59%	0.27%	0.13%	1.99%	3.27%	2.15%	1.7%
N#Cc1ccc2c(-c3ccnc(NC4CC4)n3)c(-c3ccc(F)cc3)nn2c1	-2.54%	0.03%	-0.5%	2.1%	-2.22%	1.24%	-0.08%
CN1CCC(n2cnc(-c3ccc(F)cc3)c2-c2ccnc(NCCO)n2)CC1	1.26%	-1.44%	1.47%	3.06%	4.49%	4.69%	5.35%
N#Cc1cccc(Nc2ncc(-c3ccccc3)o2)c1	-0.15%	2.82%	0.78%	1.01%	2.11%	1.64%	4.25%
COc1c(C(N)=O)cc(-c2ccc(Cl)cc2)cc1-c1ccc(S(N)(=O)=O)cc1	1.44%	1.96%	1.85%	-0.34%	6.11%	3.53%	9.4%
Nc1nccc(-c2c(-c3ccc(F)cc3)ncn2C2CCNCC2)n1	8.14% and -2.89%	3.05% and 0.88%	-1.58% and -0.23%	-1.76% and 1.62%	3.33% and 3.21%	0.34% and 3.78%	4.42% and 3.38%
Cc1ccc(-c2cc3c(NC(=O)C4CC4)ncnc3o2)cc1	-2.51%	-1.3%	2.26%	9.7%	12.2%	9.7%	16.6%
O=C(O[C@H]1CN[C@H](C#Cc2cc3ncnc(Nc4ccc5c(ccn5Cc5cc(F)ccc5F)c4)c3s2)C1)N1CCOCC1	-3.01%	3.45%	2.43%	3.48%	6.3%	3.23%	5.91%
CN(c1ccc(NC(=O)NCCN2CCOCC2)cc1)c1ccnc(Nc2ccc(CS(C)(=O)=O)cc2)n1	7.58%	-5.94%	1.07%	2.79%	9.85%	2.66%	14.7%
CC1=C(C(=O)Nc2ccc3[nH]ncc3c2)C(c2ccc(F)cc2)N=C(c2ccc(C(F)(F)F)nc2)N1 (configuration not stated)	-4.26%	-2.11%	0.95%	2.81%	7.24%	5.04%	26%
CS(=O)(=O)Nc1ccc(-c2ccc3c(NC(=O)C4CC4)n[nH]c3c2)cc1	5.45%	-4.64%	1.75%	9.03%	5.46%	9.88%	15.1%
CN1CCN(Cc2ccc(-c3cc4ncnc(Nc5ccc(OCc6cccc(F)c6)c(Cl)c5)c4s3)o2)CC1	-2.88% and 11.7%	0.28% and 1.52%	0.56% and 2.95%	2.03% and 2.75%	6.29% and 5.13%	4.59% and 4.9%	7.45% and 5.92%
CCS(=O)(=O)c1ccc(OC)c(Nc2ncc(-c3cccc(F)c3)o2)c1	-3.37%	2.36%	5.42%	2.2%	14.5%	6.1%	27.9%
Cc1cc(O)cc(C)c1/C=C/c1cncc(C(=O)OC(C)(C)C)c1	-0.4%	3.06%	1.36%	6.27%	9.43%	6.75%	10.9%
